# PMC5540273 (PLoS ONE, 2017)
# Legend:
# Settings in all cases: concentration: 1 μM, replicates: in singlicate; n = 1
# [1] = test system: T1, MEK2
# T1 construct: gene MAP2K2
# [2] = test system: T2, MEK3
# T2 construct: gene MAP2K3
# [3] = test system: T3, MEK4
# T3 construct: gene MAP2K4
# [4] = test system: T4, MEK5
# T4 construct: gene MAP2K5
# [5] = test system: T5, MEK6
# T5 construct: gene MAP2K6
# [6] = test system: MELK
# [7] = test system: MERTK
# [8] = test system: MET
# [9] = test system: T6, MINK
# T6 construct: gene MINK1
# [10] = test system: MKK7
# [11] = test system: MKNK1
# [12] = test system: MKNK2
# [13] = test system: T7, MLCK
# T7 construct: gene MYLK3
# [14] = test system: T8, MLK1
# T8 construct: gene MAP3K9
# [15] = test system: MLK2
# [16] = test system: MLK3
# [17] = test system: MRCKA
# [18] = test system: T9, MRCKB
# T9 construct: gene CDC42BPB
# [19] = test system: MST1R
# [20] = test system: T10, MST1
# T10 construct: gene STK4
# 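Also: KINOMEscan kinase panel screen.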
Compound,%Inh [1] [%],%Inh [2] [%],%Inh [3] [%],%Inh [4] [%],%Inh [5] [%],%Inh [6] [%],%Inh [7] [%],%Inh [8] [%],%Inh [9] [%],%Inh [10] [%],%Inh [11] [%],%Inh [12] [%],%Inh [13] [%],%Inh [14] [%],%Inh [15] [%],%Inh [16] [%],%Inh [17] [%],%Inh [18] [%],%Inh [19] [%],%Inh [20] [%]
COc1cccc(-c2cc(-c3c[nH]nc3-c3ccccn3)ccn2)c1 [GW680338],0,67,8,13,0,19,14,10,65,10,6,0,8,0,43,9,16,0,35,4
Cc1cccc(-c2nc(Nc3ccc4[nH]ncc4c3)c3ccccc3n2)n1 [GW857175],24,19,51,40,0,25,11,2,19,12,0,0,0,2,22,7,0,72,0,0
CS(=O)(=O)c1ccc(-c2c(-c3ncn[nH]3)sc(N3CCOCC3)c2C#N)cc1,0,0,0,16,0,5,0,0,21,10,0,0,13,0,51,15,0,16,29,24
Cc1cccc(-c2nc(Nc3ccncc3)c3ccccc3n2)n1 [GW855857],25,0,0,14,0,11,9,25,33,0,0,0,0,11,7,6,47,63,0,0
Cc1c(Cn2ccn3c(=O)cc(N4CCOCC4)nc23)cccc1C(F)(F)F [GSK2289044],0,17,9,0,0,21,15,0,1,16,0,0,7,0,0,3,0,0,27,1
Cl.Oc1ccc(-c2nc(-c3ccccc3)[nH]c2-c2ccncc2)cc1 [SB-428218],0,0,0,17,1,2,0,0,11,0,0,0,14,0,0,0,43,2,0,10
Cc1csc(-c2nc(Nc3ccncc3)c3ccccc3n2)n1 [GW869640],17,38,29,47,0,24,0,30,55,10,0,38,2,8,60,0,0,44,11,18
O=C1NC(=O)C(N2CCc3ccccc32)=C1c1ccccc1Cl [SB-373598],0,0,9,8,0,12,27,17,4,20,7,0,18,14,50,46,0,5,7,87
C[C@@H]1CCCCN1c1cc(-c2ccc3c(N)n[nH]c3c2)nc(N)n1 [GSK2258759],0,0,8,7,14,0,11,0,15,0,0,5,0,0,0,0,6,0,28,0
O=S(=O)(c1ccc(-c2ccnc3[nH]ccc23)cc1)N1CCCC1 [GSK846226],22,0,18,14,21,7,16,0,0,0,14,46,4,0,0,0,0,0,16,0
